According to PubChem BioAssay (NCI):
Compounds without any hit were thinned out: in the full panel of roughly 79,000, 15% have a hit. A number with no mark means an inactive call. The source made the active and inactive calls. No stated cut-off is given here; in the data, active means growth inhibition above about 70%; inactive means the rest.

Experiments:
[1] = NCI Yeast Anticancer Drug Screen. Data for the rad50 strain (AID 155);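 further: 0% = growth of vehicle-only cultures of the same strain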; conditions: S. cerevisiae rad50 strain growth inhibition, hits give high values
In short: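 Cells are treated with compound, grown, and their growth is then scored against vehicle-only cultures of the same repair-deficient yeast strain.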

[2] = NCI Yeast Anticancer Drug Screen. Data for the mec2-1 strain (AID 157); conditions: S. cerevisiae mec2-1 strain, hits give high values
In short: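 Test agents were screened against the mec2-1 yeast strain, with defined DNA repair or cell cycle alteration. Growth was scored as inhibition against vehicle-only controls.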

[3] = NCI Yeast Anticancer Drug Screen. Data for the sgs1 mgt1 strain (AID 161);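 further: 0% = growth of cultures given vehicle only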; conditions: S. cerevisiae sgs1 mgt1 strain, hits give high values
In short: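 Read-out: growth inhibition vs vehicle controls. Cells: mutant yeast strain deficient in DNA damage repair.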

[4] = NCI Yeast Anticancer Drug Screen. Data for the cln2 rad14 strain (AID 165);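 further: 0% = growth equal to vehicle treated cultures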; conditions: S. cerevisiae cln2 rad14 strain, hits give high values
In short: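 Growth of compound-exposed yeast (cln2 rad14 genotype) measured and expressed as inhibition relative to vehicle.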

[5] = NCI Yeast Anticancer Drug Screen. Data for the bub3 strain (AID 167); conditions: S. cerevisiae bub3 mutant strain, hits give high values
In short: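 Part of a panel of yeast mutants defective in DNA damage repair or cell cycle regulation. Each strain is grown with compound, and inhibition is calculated relative to solvent-treated cultures.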

[6] = NCI Yeast Anticancer Drug Screen. Data for the mlh1 rad18 strain (AID 175); conditions: S. cerevisiae mlh1 rad18 strain growth inhibition, hits give high values
In short: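 In this whole-cell yeast screen, a strain with altered DNA damage repair is challenged with compound, and its growth is measured against matched vehicle-treated controls.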

[7] = at 5.0 µM (retest, dose inferred, filed as 0.5)
[8] = at 50.0 µM (retest, dose inferred, filed as 5.0)

| SMILES | growth inhibition [1, 7] | growth inhibition [1, 8] | growth inhibition ([1]; at 50.0 µM) | growth inhibition [2, 7] | growth inhibition [2, 8] | growth inhibition ([2]; at 50.0 µM) | growth inhibition [3, 7] | growth inhibition [3, 8] | growth inhibition ([3]; at 50.0 µM) | growth inhibition [4, 7] | growth inhibition [4, 8] | growth inhibition ([4]; at 50.0 µM) | growth inhibition [5, 7] | growth inhibition [5, 8] | growth inhibition ([5]; at 50.0 µM) | growth inhibition [6, 7] | growth inhibition [6, 8] | growth inhibition ([6]; at 50.0 µM) |
| --- | --- | --- | --- | --- | --- | --- | --- | --- | --- | --- | --- | --- | --- | --- | --- | --- | --- | --- |
| COc1cc(/C=C/c2ccc(OC)c(O)c2)cc(OC)c1 | 0% | 96% (active) | 98.3% (active) | -4% | 98% (active) | 99.2% (active) | 5% | 98% (active) | 98.9% (active) | -14% | 97% (active) | 98.2% (active) | -4% | 98% (active) | 98.2% (active) | -3% | 97% (active) | 98.9% (active) |
| Nc1c([N+](=O)[O-])cc(Cl)cc1[N+](=O)[O-] | 1% | 84% (active) | 73.8% (active) | 0% | 89% (active) | 63.8% | 1% | 98% (active) | 94.2% (active) | 1% | 28% | -14.6% | -3% | 86% (active) | 64.7% | 2% | 97% (active) | 78.3% (active) |
| COC1(O[C@H]2CC[C@H]3[C@@H]4CCC5=CC(=O)CC[C@]5(C)[C@H]4CC[C@]23C)CCCCC1 | 3% | -8% | 99.5% (active) | 5% | 2% | 99.5% (active) | -30% | -33% | 99.5% (active) | 1% | -4% | 99.2% (active) | 1% | -4% | 99.1% (active) | -25% | -56% | 99.4% (active) |
| C1=C(/C=C2\CCCc3c(-c4ccccc4)cc(-c4ccccc4)[o+]c32)CCC/C1=C\C1=C2OC(c3ccccc3)=CC(c3ccccc3)=C2CCC1 | -11% | 14% | 36.6% | 3% | 2% | 52.8% | 4% | -8% | 66.6% | 18% | 25% | 40.9% | 10% | 30% | 71.2% (active) | 3% | 35% | 31.9% |
| NCCCN1CCN(CCCN2CC2)CC1 | 1% | 84% (active) | 93.9% (active) | 1% | 30% | 58.3% | -1% | 83% (active) | 85.3% (active) | -1% | 92% (active) | 93.5% (active) | 0% | 80% (active) | 86.5% (active) | -1% | 71% (active) | 89.8% (active) |
| CCC[CH2][Sn]([CH2]CCC)([CH2]CCC)[O]C(=O)C(OC)c1ccccc1 (stereo not given) | 100% (active) | 100% (active) | 90.5% (active) | 100% (active) | 100% (active) | 91.3% (active) | 99% (active) | 99% (active) | 91% (active) |  |  |  | 99% (active) | 99% (active) | 88.7% (active) | 100% (active) | 100% (active) | 89.4% (active) |
| O=C([CH-]C(=O)c1ccccc1)c1ccccc1.O=C([CH-]C(=O)c1ccccc1)c1ccccc1.[La+3].[OH-].[OH3+] | 24% | 24% | 92% (active) | 23% | 23% | 93.5% (active) | 27% | 27% | 93.7% (active) |  |  |  | 37% | 37% | 91.2% (active) | 25% | 25% | 88.2% (active) |
| COc1c(Br)cc(/C=C/[N+](=O)[O-])cc1Br | 98% (active) | 98% (active) | 92.4% (active) | 99% (active) | 99% (active) | 91.6% (active) | 98% (active) | 99% (active) | 89.8% (active) |  |  |  | 99% (active) | 97% (active) | 88.2% (active) | 98% (active) | 98% (active) | 82.8% (active) |
| C/C(=N\Nc1ccccc1)C(CN(C)C)C(c1ccccc1)c1c(O)c2ccccc2oc1=O (stereo not given) | 24% | 24% | 88.2% (active) | 14% | 14% | 86.2% (active) | 16% | 16% | 87.8% (active) |  |  |  | 10% | 10% | 83.6% (active) | 12% | 12% | 86.5% (active) |
| N#CCC[CH2][Sn]([Br])([Br])[c]1ccccc1 | 3% | 72% (active) | 43.9% | 23% | 22% | 80.1% (active) | 49% | 49% | 6% | 2% | 11% | 34.5% |  |  |  | 8% | 58% | 36.5% |
| O=[n+]1c2ccccc2n([O-])c2ccccc21.[Cl][Cu][Cl] | 90% (active) | 98% (active) | 99.1% (active) | 20% | 99% (active) | 99% (active) | 36% | 98% (active) | 99.2% (active) |  |  |  | -3% | 98% (active) | 97.7% (active) | 57% | 98% (active) | 99% (active) |
| COc1ccc(C[C@H]2NC[C@H](O)[C@H]2OC(C)=O)cc1 | 34% | 99% (active) | 92.5% (active) | 29% | 99% (active) | 93.8% (active) | 27% | 99% (active) | 92.3% (active) | 43% | 99% (active) | 89.9% (active) |  |  |  | 51% | 98% (active) | 91% (active) |
| CC(C)C12C=C3CCC4C(C)(C(=O)O)CCCC4(C)C3(CC1)OO2 (stereo not given) | 13% | 90% (active) | 93.7% (active) | -1% | 95% (active) | 95% (active) |  |  |  | -6% | 94% (active) | 86.4% (active) | -8% | 91% (active) | 96.4% (active) | 1% | 95% (active) | 96.9% (active) |
| O=C([CH-]C(=O)c1ccccc1)c1ccccc1.O=C([CH-]C(=O)c1ccccc1)c1ccccc1.[Nd+3].[OH-].[OH3+] | 34% | 34% | 92.2% (active) | 11% | 11% | 93.7% (active) | 38% | 38% | 94.2% (active) |  |  |  | 36% | 36% | 92.2% (active) | 30% | 30% | 89.8% (active) |
| CC(C)(C)OOC(=O)/C=C\C(=O)OOC(C)(C)C | 1% | -1% | 5.05% | -2% | -1% | -15.1% | 0% | 0% | 8.55% |  |  |  | 2% | 0% | 9.7% | 1% | 0% | -12.7% |
| c1cs[c]([Hg][c]2cccs2)c1 | 99% (active) | 98% (active) | 99.7% (active) | 99% (active) | 76% (active) | 99.5% (active) |  |  |  | 97% (active) | 97% (active) | 98% (active) | 100% (active) | 98% (active) | 99.5% (active) | 99% (active) | 95% (active) | 99.5% (active) |
| O=C(c1ccccc1)c1c(CC(O)c2cccnc2)n(C(=O)c2ccccc2)c2ccccc12 (stereo not given) | 6% | 96% (active) | 91% (active) | 3% | 96% (active) | 89.2% (active) |  |  |  | 19% | 96% (active) | 56.5% | -5% | 97% (active) | 87.9% (active) | 2% | 94% (active) | 91% (active) |
| N#Cc1cc([N+](=O)[O-])c(Cl)c([N+](=O)[O-])c1Cl | 50% | 98% (active) | 92.6% (active) | 61% | 99% (active) | 93.2% (active) | 100% (active) | 98% (active) |  | 70% (active) | 97% (active) |  | 99% (active) | 96% (active) |  | 41% | 99% (active) | 92.1% (active) |
| C/C(=N/NC(N)=S)c1ccc(Cl)cc1 | 9% | 94% (active) | 96.5% (active) | -17% | 89% (active) | 97.1% (active) |  |  |  | -10% | 92% (active) | 92.5% (active) | 41% | 94% (active) | 95.3% (active) | 8% | 96% (active) | 97.2% (active) |
| CC(=O)[O-].CC(=O)[O-].O=C([CH-]C(=O)c1ccccc1)c1ccccc1.[Nd+3].[OH3+] | 33% | 33% | 91.6% (active) | 27% | 27% | 91.9% (active) | 30% | 30% | 93% (active) |  |  |  | 27% | 27% | 91% (active) | 24% | 24% | 88.8% (active) |
| O=[N+]([O-])/C=C/c1ccccc1Cl | 91% (active) | 98% (active) | 90.8% (active) | 99% (active) | 99% (active) | 92.8% (active) |  |  |  | 68% | 98% (active) | 92.2% (active) | 98% (active) | 99% (active) | 91% (active) | 99% (active) | 99% (active) | 91.2% (active) |
| Cc1ccc(S(=O)(=O)N=S(=O)(CCCl)CCCl)cc1 | 16% | 98% (active) | 94% (active) | 17% | 97% (active) | 88.5% (active) | 25% | 99% (active) | 97.5% (active) | 18% | 94% (active) | 62.9% |  |  |  | 27% | 98% (active) | 96.7% (active) |
